Laboratory results taken from PubChem BioAssay (Tox21).
Results filed as inconclusive are left out. Activity calls are given as the source filed them. The call rests on the fitted dose curve.

experiment: qHTS assay to identify small molecule agonists or antagonists of the thyroid stimulating hormone receptor (TSHR) signaling pathway - wild type cell line counter screen (AID 1259384); conditions: HEK293 wild type, cAMP HTRF counter-screen, hits give high values; series mostly up to 92.4 µM; cAMP activity change: at the top concentration
Excerpt: U.S. Tox21 Program National Center for Advancing Translational Sciences [NCATS] NIH Chemical Genomics Center [NCGC] U.S. Environmental Protection Agency [EPA] National Institutes of Environmental Health Sciences [NIEHS] National Toxicology Program [NTP] U.S. Food and Drug Administration [FDA] Tox21 Assay Overview: TSHR is the receptor for thyrotropin (thyroid stimulating hormone or TSH), a member of the glycoprotein hormone family. TSH is released by the anterior pituitary gland and is the main regulator of thyroid gland growth and development. Upon binding circulating thyrotropin, a G-protein signal cascade activates adenylyl cyclase and […] cAMP concentration is increased. cAMP is a key second messenger involved extensively in cellular signal transduction pathways associated with the majority of G-protein coupled receptors (GPCRs). The activation of these GPCRs by neurotransmitters, lipids, nucleotides, peptides and hormones results in the activation or the inhibition of plasma membrane-bound adenylate cyclase through heterotrimeric G-proteins. A cell-based TSHR-Hek293 assay can be used to identify TSHR agonists. To eliminate the false positive compounds identified from screening a cell-based TSHR-Hek293 cell line, cAMP assay in a wild type Hek293 cells was used as a counter screening.
Tox21 Assay Protocol Summary: Hek293 cells (wild type) were dispensed at 800 cells/4 uL/well in 1536-well white plates using a Multidrop dispenser. After the assay plates were incubated at a 37 C/5% CO2 incubator for 18 hrs, 23 nL of compounds dissolved in DMSO, positive controls or DMSO only was transferred to the assay plate by a pin tool, followed by 1 ul medium containing Ro20-1724. After 30 min of incubation at room temperature, 2.5 ul/well of cAMP-d2 and 2.5 ul/well of anti-cAMP-cryptate were added respectively into the assay plates using a Flying Reagent Dispenser. The plates were incubated at room temperature for 1 hr. The fluorescence intensity in the plates was measured using an Envision plate reader. Each test compound was measured at 15 concentrations and in triplicates.
On the % scale 0 is the no-effect control and ±100 the full control effect.

SMILES | outcome | cAMP activity change
C=C(C)C(=O)OCCOC(=O)C(=C)C | inactive | 
CCCCc1oc2ccccc2c1C(=O)c1cc(I)c(OCCN(CC)CC)c(I)c1 | inactive | 
O=C(COc1ccc(Cl)cc1)N1CCN(Cc2ccc3c(c2)OCO3)CC1 | inactive | 
CCC(C)CO (stereo not given) | inactive | 
CNCCCC12CCC(c3ccccc31)c1ccccc12 | inactive | 
OC(CCl)CCl | inactive | 
CCCCCCCCCC(=O)OC | inactive | 
O=C(c1ccccc1)c1ccccc1O | inactive | 
COc1c(Cl)c(Cl)c(Cl)c(Cl)c1Cl | inactive | 
COc1ccc(OC)c(C(O)CNC(=O)CN)c1 (stereo not given) | inactive | 
O=C(c1ccccc1)c1ccc(O)cc1O |  | -0.172% (inactive)
Cc1c(OCC(F)(F)F)ccnc1CS(=O)c1nc2ccccc2[nH]1 (stereo not given) | inactive | 
CCC(C)OC(=O)c1ccc(O)cc1 (stereo not given) | inactive | 
CN(C)c1nc(N(C)C)nc(N(C)C)n1 | inactive | 
Cc1c(C(N)=O)cc([N+](=O)[O-])cc1[N+](=O)[O-] | inactive | 
CCCCC(CC)COP(=O)(OCC(CC)CCCC)OCC(CC)CCCC (stereo not given) | inactive | 
c1ccc(Nc2ccccc2)cc1 | inactive | 
O=C1OC2(c3cc(Br)c(O)c(Br)c3Oc3c2cc(Br)c(O)c3Br)c2c(Cl)c(Cl)c(Cl)c(Cl)c21 |  | 6.27% [at 42.5 µM] (inactive)
CC(C)CC(C)(O)C#CC(C)(O)CC(C)C (stereo not given) | inactive | 
c1ccncc1 | inactive | 

SMILES | outcome | cAMP activity change
Nc1ccc(Cl)cc1Cl | inactive | 
CN1C(C(=O)Nc2ccccn2)=C(O)c2ccccc2S1(=O)=O | inactive | 
O=C1c2cccc(O)c2C(=O)c2c(O)cccc21 | inactive | 
CC(C(=O)O)c1cccc(C(=O)c2ccccc2)c1 (stereo not given) | inactive | 
O=C(O)c1ccccc1Nc1cccc(C(F)(F)F)c1 | inactive | 
c1ccc2c(c1)c1cccc3ccc4cccc2c4c31 | inactive | 
CC(=O)O[C@]1(C(C)=O)CC[C@H]2[C@@H]3C=C(Cl)C4=CC(=O)[C@@H]5C[C@@H]5[C@]4(C)[C@H]3CC[C@@]21C | inactive | 
Cc1ccc2c(n1)Oc1ccc(C(C)C(=O)OCC(=O)N(C)C)cc1C2 (stereo not given) | inactive | 
O=C(/C=C/C=C/c1ccc2c(c1)OCO2)N1CCCCC1 |  | -1.31% (inactive)
Cc1cccc(N(C)C(=S)Oc2ccc3ccccc3c2)c1 | inactive | 
Cc1cccc(C(=O)O)c1 | inactive | 
CC(C)=CCCC(C)CCO (stereo not given) | inactive | 
COC(=O)C1=C(C)NC(C)=C(C(=O)OCCN(C)Cc2ccccc2)C1c1cccc([N+](=O)[O-])c1 (stereo not given) | inactive | 
Clc1nc(Cl)c(Cl)c(Cl)c1Cl | inactive | 
C/C=C/C(=O)O | inactive | 
CC(CCC(=O)O)(c1ccc(O)cc1)c1ccc(O)cc1 | inactive | 
O=P(O)(O)O | inactive | 
O=S(=O)(O)c1ccc(O)cc1 | inactive | 
O=Cc1ccccc1O | inactive | 
CC(C)=CCC/C(C)=C\CO | inactive | 
